Outcome and AC50 data for eight molecules are collected here from PubChem BioAssay (EPA / NIEHS).

The source made the active and inactive calls. The calls were made as follows: active = hit-call score of the fitted dose curve at least 0.9, where 1 is the maximum; inactive = score below 0.9.

A short description of experiment [1]: APR_HepG2_CellCycleArrest_1hr: Apredica 1-hour HepG2 Assay for Cell Cycle Arrest (AID 2282666). The note with it: high-content imaging, actives raise or lower the signal. In a few lines:
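Cell cycle arrest scored from nuclear DNA content (Hoechst 33342) using high-content imaging of fixed HepG2 cells after 1 h treatment across 0.39–200 uM, in duplicate. Gain or loss fitted relative to 0.5% DMSO.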

Experiment [2] is described as follows: APR_HepG2_CellLoss_1hr: Apredica 1-hour HepG2 Assay for Cell Loss (AID 2282668).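 Also: curves fitted both ways against DMSO so gain or loss of cells counts.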 Particulars: high-content imaging. The procedure, abridged: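 Cell number comes from high-content imaging of Hoechst-labelled nuclei in fixed HepG2 cells. Cells were exposed for 1 h to ten concentrations from 0.39 to 200 uM in 0.5% DMSO. Gain or loss was fitted against DMSO controls.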

The nature of experiment [3]: APR_HepG2_MitoticArrest_1hr: Apredica 1-hour HepG2 Assay for Mitotic Arrest (AID 2282672). The note with it: high-content imaging, actives raise or lower the signal. In a few lines: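 Ten-point concentration series (0.39 to 200 uM, duplicates, 0.5% v/v DMSO) applied to human HepG2 liver cells for 1 hr. High-content imaging of phospho-histone H3 and Hoechst-stained nuclei after fixation and permeabilization; DMSO-normalised bidirectional fit.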

The nature of experiment [4]: APR_HepG2_MitoMembPot_1hr: Apredica 1-hour HepG2 Assay for Mitochondrial Membrane Potential (AID 2282675). Particulars: imaging, actives raise or lower the signal. In a few lines:
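Mitochondrial membrane potential read as MitoTracker Red CMXRos intensity by automated imaging of fixed HepG2 cells. Dye at 250 nM for 30 min pre-fixation; compounds 0.39 to 200 uM for 1 hour, duplicate wells, 0.5% DMSO.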

The nature of experiment [5]: APR_HepG2_CellCycleArrest_24hr: Apredica 24-hour HepG2 Assay for Cell Cycle Arrest (AID 2282905).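 Also: cell cycle arrest scored as ratio of 2N to 4N nuclear DNA content.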 Particulars: imaging, actives raise or lower the signal. The procedure, abridged:
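Step one: dose HepG2 with test compounds, 0.39–200 uM, 0.5% DMSO, 24 hr. Step two: fix, permeabilize, stain nuclei with Hoechst 33342. Step three: image six fields per well at 20x, quantify DNA content, fit bidirectionally relative to DMSO.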

A short description of experiment [6]: APR_HepG2_StressKinase_1hr: Apredica 1-hour HepG2 Assay for Stress Kinase (AID 2282906). Particulars: HepG2 stress kinase (phospho-c-Jun) imaging, actives raise or lower the signal. The procedure, abridged: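 High-content imaging of phospho-c-Jun immunostaining (with Hoechst nuclear identification) after a 1 h exposure of HepG2 cells to 10 concentrations from 0.39 to 200 uM, final DMSO 0.5%. Fitted bidirectionally against DMSO.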

The nature of experiment [7]: APR_HepG2_NuclearSize_24hr: Apredica 24-hour HepG2 Assay for Nuclear Size (AID 2282907). Particulars: high-content imaging, actives raise or lower the signal. In a few lines:
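After fixation and permeabilization, 24-hr-treated HepG2 cells were stained with Hoechst 33342 and imaged on an ArrayScan (20x). Doses spanned 0.39–200 uM in duplicate. Nuclear diameter changes in either direction were fitted relative to 0.5% DMSO controls.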

A short description of experiment [8]: APR_HepG2_CellLoss_24hr: Apredica 24-hour HepG2 Assay for Cell Loss (AID 2282908). Particulars: high-content imaging. In a few lines: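 Duplicate wells received compound at ten concentrations (0.39–200 uM; final DMSO 0.5% v/v). After fixation with formaldehyde, nuclei stained with Hoechst 33342 were imaged at 20x. Loss or gain of cell count was fitted relative to DMSO controls.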

Experiment [9] can be described thus: APR_HepG2_MicrotubuleCSK_24hr: Apredica 24-hour HepG2 Assay for Microtubule CSK Stabilty (AID 2282909). Particulars: HepG2 microtubule cytoskeleton imaging, actives raise or lower the signal. In a few lines: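 Microtubule stability is scored from tubulin immunofluorescence in fixed HepG2 cells imaged at 20x. Cells receive ten compound concentrations up to 200 uM for 24 h; taxol and DMSO serve as positive and negative controls.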

Experiment [10] can be described thus: APR_HepG2_MitoticArrest_24hr: Apredica 24-hour HepG2 Assay for Mitotic Arrest (AID 2282910). The note with it: high-content imaging, actives raise or lower the signal. The procedure, abridged: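 HepG2, 24 hr dosing, 0.39–200 uM, 0.5% DMSO final. Formaldehyde-fixed, Triton-permeabilised, anti-phospho-histone H3 plus Hoechst. ArrayScan imaging at 20x; bidirectional fit vs DMSO baseline.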

Experiment [11] in a line: APR_HepG2_MitoMembPot_24hr: Apredica 24-hour HepG2 Assay for Mitochondrial Membrane Potential (AID 2282911). The note with it: imaging, actives raise or lower the signal. The procedure, abridged: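 Mitochondrial membrane potential imaged via MitoTracker Red CMXRos (250 nM, 30 min pre-fixation) in fixed HepG2 cells with Hoechst nuclear identification. Ten concentrations 0.39–200 uM, 24 h treatment, 0.5% DMSO; CCCP as positive control.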

Experiment [12] is described as follows: APR_HepG2_MitoMass_24hr: Apredica 24-hour HepG2 Assay for Mitochondrial Mass (AID 2282912). The note with it: high-content imaging, actives raise or lower the signal. In a few lines:
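Readout: fluorescence of MitoTracker Red CMXRos (250 nM, added 30 min pre-fixation) in fixed HepG2 cells imaged by HCS. Exposure lasted 24 hr at 0.39–200 uM; increases and decreases were both fitted relative to DMSO.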

Experiment [13] in a line: APR_HepG2_p53Act_24hr: Apredica 24-hour HepG2 Assay for p53 Activation (AID 2282913).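 Also: p53 protein immunofluorescence averaged per cell in HepG2 with Hoechst nuclei.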 The note with it: high-content imaging, actives raise or lower the signal. The procedure, abridged: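 Fluorescence imaging of formaldehyde-fixed HepG2 cells labelled for p53 and with Hoechst, 24 h after dosing (0.39–200 uM, duplicate wells, 0.5% v/v DMSO). Signal fitted in both directions relative to DMSO.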

A short description of experiment [14]: APR_HepG2_CellCycleArrest_72hr: Apredica 72-hour HepG2 Assay for Cell Cycle Arrest (AID 2282914). The note with it: high-content imaging, actives raise or lower the signal. In a few lines: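 Read-out: nuclear DNA content from Hoechst 33342 high-content imaging (20x, six fields/well) after 3.7% formaldehyde fixation, fitted bidirectionally against DMSO. Treatment was 72 h in HepG2, ten concentrations 0.39–200 uM, duplicate, 0.5% DMSO.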

The nature of experiment [15]: APR_HepG2_CellLoss_72hr: Apredica 72-hour HepG2 Assay for Cell Loss (AID 2282915). The note with it: high-content imaging. The procedure, abridged:
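HepG2 cells exposed 72 h to compound at 0.39–200 uM (10 concentrations, duplicate) in 0.5% DMSO. Fixed with 3.7% formaldehyde and Hoechst 33342-stained. Imaged at 20x; nuclear count gives cell number, fitted bidirectionally versus DMSO.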

Experiment [16] is described as follows: APR_HepG2_P-H2AX_1hr: Apredica 1-hour HepG2 Assay for H2AX Phosphorylation (AID 2282673). Particulars: high-content imaging, actives raise or lower the signal. The procedure, abridged:
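Phospho-H2A.x immunofluorescence (1:200, FITC secondary) plus Hoechst nuclear stain, quantified by high-content imaging in HepG2 after 1 hr compound exposure. Ten concentrations, 0.39 to 200 uM, in duplicate with 0.5% DMSO; fit both directions against DMSO.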

Experiment [17] in a line: APR_HepG2_NuclearSize_1hr: Apredica 1-hour HepG2 Assay for Nuclear Size (AID 2282670). Particulars: high-content imaging, actives raise or lower the signal. In a few lines: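 Nuclear size measured by high-content imaging of Hoechst 33342 nuclear stain after formaldehyde fixation; human HepG2 line exposed 1 hr to compounds at 0.39–200 uM in 0.5% DMSO, with bidirectional curve fitting relative to DMSO.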

A short description of experiment [18]: APR_HepG2_p53Act_1hr: Apredica 1-hour HepG2 Assay for p53 Activation (AID 2282671). Particulars: high-content imaging, actives raise or lower the signal. In a few lines:
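After 1 h exposure (0.39–200 uM, 0.5% DMSO final, duplicates), fixed HepG2 cells were labelled with anti-p53 antibody plus Hoechst nuclear stain. Fluorescence quantified by automated 20x imaging; changes fitted in both directions against DMSO.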

The nature of experiment [19]: APR_HepG2_MitoMass_1hr: Apredica 1-hour HepG2 Assay for Mitochondrial Mass (AID 2282674). Particulars: high-content imaging, actives raise or lower the signal. The procedure, abridged: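 Mitochondrial mass is taken from MitoTracker Red CMXRos (250 nM, 30 min, pre-fixation) fluorescence imaged at 20x in HepG2 cells. Exposure lasted 1 hr across ten concentrations, 0.39 to 200 uM, 0.5% DMSO; DMSO baseline, bidirectional fitting.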

Consider `S=C1NCCN1`, for which the call in experiment [1], in experiment [2], in [3], in [4], in [5] and in experiment [6] was inactive. The molecule was called inactive in experiment [7], in experiment [8], in experiment [9], in experiment [10], in [11] and in [12]. Further, the call in experiment [13], in experiment [14] and in [15] was inactive.
With `CCCOc1nn(C(=O)NS(=O)(=O)c2ccccc2C(=O)OC)c(=O)n1C`, the outcome in experiment [1], in experiment [2], in experiment [4], in experiment [5], in [6] and in experiment [7] was inactive. For the same molecule, the molecule was called inactive in [8], in [9], in [10], in experiment [11], in experiment [12] and in experiment [13]. Also, the call in [14] and in [15] was inactive.
Consider `CC(C1CC1)C(O)(Cn1cncn1)c1ccc(Cl)cc1` (stereo not given), for which the molecule was classed as inactive in experiment [1], in experiment [2], in experiment [3], in experiment [16], in [4] and in [5]. Also, the molecule was called inactive in [6], in [7], in experiment [8], in experiment [9], in experiment [10] and in experiment [11]. For the same molecule, the result in [12], in experiment [13], in [14] and in [15] was inactive.
`CN1COCN(Cc2cnc(Cl)s2)C1=N[N+](=O)[O-]`: the outcome in [1], in [2], in [16], in [4], in experiment [5] and in experiment [6] was inactive. Also, the call in experiment [7], in [8], in experiment [9], in experiment [10], in [11] and in experiment [12] was inactive. Moreover, the call in experiment [13], in [14] and in experiment [15] was inactive.
Turning to `CC(Oc1cccc(Cl)c1)C(=O)O` (stereo not given), the result in experiment [1], in experiment [2], in experiment [17], in experiment [18], in [4] and in experiment [5] was inactive. The molecule was classed as inactive in experiment [6], in [7], in experiment [8], in [9], in experiment [10] and in experiment [11]. For the same molecule, the result in experiment [12], in [13], in experiment [14] and in [15] was inactive.
Regarding `COc1cc(OC)nc(Sc2cccc(Cl)c2C(=O)O)n1`, the call in [1], in experiment [2], in experiment [16], in experiment [19], in experiment [4] and in experiment [5] was inactive. The call in [6], in experiment [7], in experiment [8], in experiment [9], in [10] and in experiment [11] was inactive. Besides, the call in [12], in [13], in experiment [14] and in experiment [15] was inactive.
For `CSC1=N[C@@](C)(c2ccccc2)C(=O)N1Nc1ccccc1`, the call in [1], in experiment [2], in [3], in experiment [19], in experiment [4] and in experiment [5] was inactive. The molecule was classed as inactive in experiment [6], in [7], in experiment [8], in [10], in experiment [11] and in experiment [12]. The outcome in experiment [13] and in experiment [14] was inactive. In addition, the figures for the AC50 in experiment [9] and in [15] were 43.3 µM (active) and 12.2 µM (active), respectively.
As for `CCOC(=O)COc1cc(-c2nn(C)c(OC(F)F)c2Cl)c(F)cc1Cl`, the call in [1], in [2], in experiment [17], in experiment [3], in [16] and in [4] was inactive. The molecule was classed as inactive in [5], in experiment [6], in experiment [7], in experiment [8], in [9] and in experiment [10]. Also, the call in experiment [11], in experiment [12], in experiment [13], in [14] and in experiment [15] was inactive.
